This passage reports outcome and AC50 results from PubChem BioAssay (EPA / NIEHS).

Read-out in assay [1]: Monokine induced gamma interferon (MIG), CXCL9 (gene 4283)
As to the kind of experiment: BSK_hDFCGF_MIG: BioMAP Diversity Plus: hDFCGF Assay for Monokine induced gamma interferon (MIG) Biomarker Activity (AID 2283063). Conditions: primary human foreskin fibroblasts; actives raise or lower the signal. In outline: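 MIG signal, determined by ELISA, reflects 24 h chemical exposure of human skin primary fibroblasts. DMSO serves as negative control and baseline.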

Read-out in assay [2]: Matrix Metallopeptidase 1 (MMP1), MMP1 (gene 4312)
As to the kind of experiment: BSK_hDFCGF_MMP1: BioMAP Diversity Plus: hDFCGF Assay for Matrix Metallopeptidase 1 (MMP1) Biomarker Activity (AID 2283064). Conditions: primary human foreskin fibroblasts; actives raise or lower the signal. In outline:
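Primary human foreskin fibroblasts in the hDFCGF system were dosed with test chemical, and MMP1 was measured by ELISA 24 h later. Values come from bidirectional curve fitting against the DMSO baseline.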

Read-out in assay [3]: Vascular cell adhesion molecule 1 (VCAM1), VCAM1 (gene 7412)
The assay can be described thus: BSK_hDFCGF_VCAM1: BioMAP Diversity Plus: hDFCGF Assay for Vascular cell adhesion molecule 1 (VCAM1) Biomarker Activity (AID 2283065).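 For AC50: VCAM-1 protein level quantified by ELISA after 24 h chemical exposure.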 Conditions: primary human foreskin fibroblasts; actives raise or lower the signal. In outline:
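Cells are dosed, cultured for 24 h, then VCAM-1 is quantified by ELISA; signal increases and decreases are both fitted relative to DMSO.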

Read-out in assay [4]: Plasminogen activator inhibitor-1 (PAI1), SERPINE1 (gene 5054)
As to the kind of experiment: BSK_hDFCGF_PAI1: BioMAP Diversity Plus: hDFCGF Assay for Plasminogen activator inhibitor-1 (PAI1) Biomarker Activity (AID 2283066). Conditions: primary human foreskin fibroblasts; actives raise or lower the signal. An outline of the steps: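 Human foreskin fibroblasts in the hDFCGF system were dosed with compound for 24 h; PAI-1 was quantified by ELISA. Bidirectional curve fitting used DMSO as negative control and baseline.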

Read-out in assay [5]: Intercellular Adhesion Molecule 1 (ICAM1), ICAM1 (gene 3383)
As to the kind of experiment: BSK_KF3CT_ICAM1: BioMAP Diversity Plus: KF3CT Assay for Intercellular Adhesion Molecule 1 (ICAM1) Biomarker Activity (AID 2283067). Conditions: primary human keratinocytes with fibroblasts; actives raise or lower the signal. In outline: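 Dose the keratinocyte/fibroblast co-culture, wait 24 h, measure ICAM-1 by ELISA, then fit increases or decreases against DMSO. Cytotoxicity is checked in parallel cultures by SRB total-protein staining.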

Read-out in assay [6]: Interferon-gamma inducible Protein 10 (IP10), CXCL10 (gene 3627)
The assay can be described thus: BSK_KF3CT_IP10: BioMAP Diversity Plus: KF3CT Assay for Interferon-gamma inducible Protein 10 (IP10) Biomarker Activity (AID 2283068). Conditions: primary human keratinocytes with fibroblasts; actives raise or lower the signal. In outline: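 In a primary skin co-culture of keratinocytes and fibroblasts, IP-10 is quantified by ELISA at 24 h after dosing. SRB staining of parallel wells monitors overt toxicity. Curves are fitted both directions against DMSO.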

The nature of assay [7]: BSK_KF3CT_SRB: Viability Assessment in the BioMAP Diversity Plus: KF3CT Assay (AID 2283069). Conditions: primary human keratinocytes with fibroblasts. An outline of the steps:
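Human primary keratinocyte plus foreskin fibroblast co-culture exposed to chemicals for 24 h. Total protein measured by 0.1% sulforhodamine B staining after 10% TCA fixation, read at 560 nm; bidirectional fitting versus DMSO baseline.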

Read-out in assay [8]: Interleukin-1 alpha (IL1a), IL1A (gene 3552)
The assay can be described thus: BSK_KF3CT_IL1a: BioMAP Diversity Plus: KF3CT Assay for Interleukin-1 alpha (IL1a) Biomarker Activity (AID 2283070). Conditions: primary human keratinocytes with fibroblasts; actives raise or lower the signal. An outline of the steps: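 Human keratinocyte plus foreskin fibroblast primary co-culture, sampled 24 h after chemical dosing. IL-1a measured by ELISA; responses fitted bidirectionally against DMSO baseline (negative control), so gain or loss of signal both count.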

Read-out in assay [9]: TIMP metallopeptidase inhibitor 2 (TIMP2), TIMP2 (gene 7077)
As to the kind of experiment: BSK_KF3CT_TIMP2: BioMAP Diversity Plus: KF3CT Assay for TIMP metallopeptidase inhibitor 2 (TIMP2) Biomarker Activity (AID 2283071). Conditions: primary human keratinocytes with fibroblasts; actives raise or lower the signal. In outline:
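Human primary keratinocyte/foreskin fibroblast co-culture dosed with chemical and sampled at 24 h. TIMP-2 levels quantified by ELISA; bidirectional fitting against DMSO negative control as baseline.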

Read-out in assay [10]: C-C motif chemokine 2 (Homo sapiens) (UniProt P13500)
As to the kind of experiment: BSK_KF3CT_MCP1: BioMAP Diversity Plus: KF3CT Assay for Monocyte Chemoattractant Protein 1 (MCP1/CCL2) Biomarker Activity (AID 2283073). Conditions: primary human keratinocytes with fibroblasts; actives raise or lower the signal. In outline:
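Keratinocytes and foreskin fibroblasts were co-cultured, dosed with chemical, and sampled 24 h later. MCP-1 was quantified by ELISA, and the endpoint was analyzed with bidirectional fitting using DMSO as negative control.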

Read-out in assay [11]: Matrix Metallopeptidase 9 (MMP9), MMP9 (gene 4318)
The assay can be described thus: BSK_KF3CT_MMP9: BioMAP Diversity Plus: KF3CT Assay for Matrix Metallopeptidase 9 (MMP9) Biomarker Activity (AID 2283074). Conditions: primary human keratinocytes with fibroblasts; actives raise or lower the signal. An outline of the steps:
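Keratinocyte plus foreskin fibroblast human primary skin co-culture was dosed with chemical and MMP-9 was quantified by ELISA 24 h later. Bidirectional curve fitting used DMSO as negative control and activity baseline.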

Read-out in assay [12]: urokinase plasminogen activator (uPA), PLAU (gene 5328)
The assay can be described thus: BSK_KF3CT_uPA: BioMAP Diversity Plus: KF3CT Assay for urokinase plasminogen activator (uPA) Biomarker Activity (AID 2283075). Conditions: primary human keratinocytes with fibroblasts; actives raise or lower the signal. An outline of the steps: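 Human keratinocyte plus foreskin fibroblast primary co-culture exposed to chemical for 24 h. uPA levels were quantified by ELISA, and activity was fitted bidirectionally against a DMSO negative-control baseline.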

Read-out in a further assay: CD40, CD40 (gene 958)
As to the kind of experiment: BSK_LPS_CD40: BioMAP Diversity Plus: LPS Assay for CD40 Biomarker Activity (AID 2283076). Conditions: primary human HUVEC with PBMC; actives raise or lower the signal. An outline of the steps: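 CD40 signal, measured by ELISA, is fitted in both directions relative to DMSO vehicle. The system is an LPS-driven human vascular primary co-culture of endothelial cells and PBMC, sampled 24 h after compound addition.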

Read-out in assay [13]: E-selectin (Homo sapiens) (UniProt P16581)
As to the kind of experiment: BSK_LPS_Eselectin: BioMAP Diversity Plus: LPS Assay for Eselectin Biomarker Activity (AID 2283077). Conditions: primary human HUVEC with PBMC; actives raise or lower the signal. An outline of the steps:
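Signal of E-selectin, detected by ELISA, served as the endpoint; cells were umbilical vein endothelium with PBMC, read 24 h after treatment. DMSO defined baseline, and both increases and decreases were fitted.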

Read-out in assay [14]: Interleukin-8 (IL8), CXCL8 (gene 3576)
As to the kind of experiment: BSK_LPS_IL8: BioMAP Diversity Plus: LPS Assay for Interleukin-8 (IL8) Biomarker Activity (AID 2283078). Conditions: primary human HUVEC with PBMC; actives raise or lower the signal. An outline of the steps:
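Endothelial cells and PBMC from human donors are co-cultured, treated with chemicals and LPS, then assayed for IL-8 by ELISA after 24 h. Parallel SRB staining (0.1% SRB after 10% TCA fixation, 560 nm) flags cytotoxicity.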

Assay [15] in a line: BSK_LPS_SRB: Viability Assessment in the BioMAP Diversity Plus: LPS Assay (AID 2283079).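 Note: total protein by sulforhodamine B absorbance as a cytotoxicity measure; measured one day after compound addition.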 Conditions: primary human HUVEC with PBMC. An outline of the steps:
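Overt cytotoxicity was gauged by sulforhodamine B total-protein staining in a primary human vascular endothelial and mononuclear cell co-culture 24 h post-dosing. Activity was fitted in both directions relative to DMSO.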

Read-out in assay [16]: Interleukin-1 alpha (IL1a), IL1A (gene 3552)
The assay can be described thus: BSK_LPS_IL1a: BioMAP Diversity Plus: LPS Assay for Interleukin-1 alpha (IL1a) Biomarker Activity (AID 2283080). Conditions: primary human HUVEC with PBMC; actives raise or lower the signal. An outline of the steps: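 Measured: IL-1 alpha via ELISA at 24 h in LPS-activated human umbilical vein endothelium–PBMC co-culture. Baseline: DMSO, bidirectional fitting.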

Read-out in assay [17]: Monocyte Chemoattractant Protein-1 (MCP1), CCL2 (gene 6347)
As to the kind of experiment: BSK_LPS_MCP1: BioMAP Diversity Plus: LPS Assay for Monocyte Chemoattractant Protein-1 (MCP1) Biomarker Activity (AID 2283081).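 For AC50: secreted MCP-1 protein quantified by ELISA in culture supernatant.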 Conditions: primary human HUVEC with PBMC; actives raise or lower the signal. In outline:
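LPS-stimulated HUVEC/PBMC co-culture; chemical, 24 h; MCP-1 by ELISA; bidirectional fit vs DMSO; cytotoxicity via SRB (0.1% stain, 10% TCA fix, 560 nm) in parallel wells.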

Assay [18] in a line: BSK_LPS_PGE2: BioMAP Diversity Plus: LPS Assay for Prostaglandin E2 (PGE2) Biomarker Activity (AID 2283082).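 For AC50: secreted prostaglandin E2 measured by ELISA in LPS-stimulated co-culture.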 Conditions: primary human HUVEC with PBMC; actives raise or lower the signal. In outline:
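HUVEC plus PBMC co-culture stimulated with LPS; secreted PGE2 quantified by ELISA 24 h after chemical dosing. Activity fitted bidirectionally against DMSO as negative control and baseline; parallel SRB total-protein staining served as cytotoxicity check.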

Calls of active or inactive are those of the source. Rule for the calls: active = hit-call score of the fitted dose curve at least 0.9, where 1 is the maximum; inactive = score below 0.9.

E-selectin (Homo sapiens), sequence (P16581 whole entry, looked up): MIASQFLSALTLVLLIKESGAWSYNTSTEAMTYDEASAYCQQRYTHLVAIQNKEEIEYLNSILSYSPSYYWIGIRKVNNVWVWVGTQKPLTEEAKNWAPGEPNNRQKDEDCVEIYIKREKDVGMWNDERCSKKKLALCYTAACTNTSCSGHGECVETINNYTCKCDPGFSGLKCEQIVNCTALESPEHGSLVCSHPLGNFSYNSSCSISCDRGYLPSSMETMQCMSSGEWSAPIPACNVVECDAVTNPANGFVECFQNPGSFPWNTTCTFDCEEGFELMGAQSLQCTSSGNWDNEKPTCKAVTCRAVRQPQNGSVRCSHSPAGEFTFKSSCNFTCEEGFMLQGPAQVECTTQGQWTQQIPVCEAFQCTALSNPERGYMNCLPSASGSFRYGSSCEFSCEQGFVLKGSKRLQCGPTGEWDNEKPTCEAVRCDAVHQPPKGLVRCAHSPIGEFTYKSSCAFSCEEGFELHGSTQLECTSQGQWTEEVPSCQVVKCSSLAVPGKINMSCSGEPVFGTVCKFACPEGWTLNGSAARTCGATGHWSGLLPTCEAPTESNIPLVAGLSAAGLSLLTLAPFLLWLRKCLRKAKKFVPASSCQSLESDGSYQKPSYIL

Turning to `FC(F)(F)COC(OCC(F)(F)F)OCC(F)(F)F`, the result in [1], in [2], in [3], in assay [4], in [5] and in [6] was inactive. The outcome in [7], in assay [8], in [9], in [10], in assay [11] and in assay [12] was inactive. Moreover, the outcome with CD40, CD40 (gene 958) is “inactive”; in assay [13], “inactive”; in assay [14] it was “inactive”; in assay [15], “inactive”; in assay [16], “inactive”; in assay [17], “inactive”. Further, the outcome in assay [18] was inactive.
Take `O=S1(=O)CCCO1`: the result in assay [1], in [2], in assay [3], in [4], in assay [5] and in assay [6] was inactive. In addition, the outcome in assay [7], in assay [8], in assay [9], in assay [10], in assay [11] and in assay [12] was inactive. Further, the outcome with CD40, CD40 (gene 958) is “inactive”; in assay [13], “inactive”; in assay [14], “inactive”; in [15] it was “inactive”; in assay [16] it was “inactive”; in assay [17], “inactive”. In assay [18], the outcome was inactive.
Take `CCOc1ccc2[nH]cc(C(=O)NCc3ccccc3)c(=O)c2n1`: the outcome in assay [1], in assay [2], in assay [3], in assay [4], in assay [5] and in assay [6] was inactive. Also, the result in assay [7], in [8], in [9], in assay [10], in [11] and in assay [12] was inactive. Besides, the outcome is “inactive” with CD40, CD40 (gene 958); “inactive” in assay [13]; “inactive” in assay [14]; “inactive” in [15]; “inactive” in assay [16]; “inactive” in assay [17]. Also, the result in assay [18] was inactive.
With `CNC(C)=O`, the outcome in [1], in [2], in assay [3], in assay [4], in [5] and in assay [6] was inactive. In addition, the outcome in assay [7], in assay [8], in [9], in assay [10], in assay [11] and in [12] was inactive. The outcome is “inactive” with CD40, CD40 (gene 958); “inactive” in assay [13]; “inactive” in assay [14]; “inactive” in [15]; “inactive” in assay [16]; “inactive” in assay [17]. In addition, the result in assay [18] was inactive.
In the case of `O=C(O)c1cccc(C[C@@H]2COc3ccc(OCc4nc5cc(F)ccc5s4)cc3[C@@H]2O)c1`, the outcome in assay [1], in assay [2], in [3], in assay [4], in assay [5] and in [6] was inactive. Further, the result in assay [7], in assay [8], in assay [9], in assay [10], in assay [11] and in assay [12] was inactive. For the same compound, the outcome with CD40, CD40 (gene 958) is “inactive”; in [13] it was “inactive”; in assay [14], “inactive”; in assay [15], “inactive”; in assay [16], “inactive”; in assay [17], “inactive”. The result in assay [18] was inactive.
Take `CC(C)c1nnc2ccc(-c3ocnc3-c3cc(F)ccc3F)cn12`: the outcome in [1], in assay [4], in [5], in assay [6], in assay [7] and in [8] was inactive. For the same compound, the outcome in [9] is “inactive”; in [10], “inactive”; in assay [11], “inactive”; in [12], “inactive”; with CD40, CD40 (gene 958), “inactive”; in [15] it was “inactive”. Besides, the AC50 – broadly, the concentration at which the activity in the assay is half-maximal – in [2] is 0.385 µM (active); in [3], 0.148 µM (active); in [13], 0.248 µM (active); in assay [14], 0.148 µM (active); in assay [16], 0.148 µM (active); in assay [17], 4.6 µM (active). Also, in [18], the AC50 was 0.346 µM (active).
For `O=C(NO)C1(NS(=O)(=O)c2ccc(Oc3ccc(F)cc3)cc2)CCOCC1`, the outcome in assay [1], in assay [2], in [3], in assay [4], in assay [5] and in assay [6] was inactive. The result in assay [7], in [8], in [9], in assay [10], in [11] and in [12] was inactive. The outcome with CD40, CD40 (gene 958) was “inactive”; in [13], “inactive”; in [14], “inactive”; in assay [15], “inactive”; in [16] it was “inactive”; in assay [17], “inactive”. Moreover, in assay [18], the result was inactive.
